Drawing on PubChem BioAssay (NCI), this text covers growth for eleven compounds.

Among the test systems are SK-MEL-2 melanoma; EKVX NSCLC; SN12C renal; UO-31 renal; TK-10 renal; ACHN renal; CAKI-1 renal; A498 renal; CCRF-CEM leukemia; MOLT-4 leukemia.
Holding throughout (experiment): NCI-60 one-dose screen, 48 h (100 = growth as untreated, 0 = no growth, -100 = all killed)
Holding throughout (conditions): 10 µM unless noted

Compounds without any hit were thinned out: in the full panel of roughly 83,000, 20% have a hit.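 Note: values are percent growth. 100 is the growth of untreated cells, values between 100 and 0 indicate rising inhibition; between -100 and 0 indicates cell death.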 Unmarked numbers belong to inactive results. Active and inactive are the calls of the source. Rule for the calls: active = growth percent below 10; inactive = the rest.

For `C=C1C(=O)O[C@H]2[C@H]1CC/C(COC(=O)c1cc3ccccc3s1)=C\CC[C@@]1(C)O[C@@H]21`, the growth in the experiment with SK-MEL-2 melanoma was -67.2% (active); with EKVX NSCLC, -81.1% (active); with SN12C renal it was -43.9% (active); with UO-31 renal, -94.3% (active); with TK-10 renal it was -91.9% (active); in the experiment on ACHN renal it was -91.3% (active). Further, the growth was -72.6% (active) in the experiment with CAKI-1 renal, 61.9% in the experiment on A498 renal, -25.3% (active) with CCRF-CEM leukemia and -4.09% (active) in the experiment with MOLT-4 leukemia.
Turning to `COCCNC(=O)Nc1ccc2nc(-c3cccs3)c(-c3cccs3)nc2c1`, the growth in the experiment on SK-MEL-2 melanoma was 101%; in the experiment with EKVX NSCLC it was 87.9%; in the experiment on SN12C renal, 94.7%; with UO-31 renal it was 74.4%; in the experiment on TK-10 renal it was 104%; in the experiment on ACHN renal it was 89.3%. Moreover, the growth with CAKI-1 renal is 89.8%; in the experiment with A498 renal, 33.7%; with CCRF-CEM leukemia it was 96.8%; with MOLT-4 leukemia, 85.9%.
Turning to `COC1/C=C/OC2(C)Oc3c(C)c(O)c4c(O)c(c(/C=N/Nc5ccc([N+](=O)[O-])cc5[N+](=O)[O-])c(O)c4c3C2=O)NC(=O)C(C)=C/C=C/C(C)C(O)C(C)C(O)C(C)C(OC(C)=O)C1C` (stereo not given), the growth in the experiment on SK-MEL-2 melanoma was 30.5%; with EKVX NSCLC, 45.1%; in the experiment on SN12C renal, -5.59% (active); in the experiment with UO-31 renal it was 70.2%; in the experiment on TK-10 renal it was 25.7%; in the experiment with ACHN renal, 28.1%. Besides, the growth with CAKI-1 renal is 74.2%; with A498 renal it was 96%; with CCRF-CEM leukemia, 6.19% (active); in the experiment on MOLT-4 leukemia, 0.359% (active).
In the case of `CC/C(=C(/c1ccc(Cl)cc1)c1ccc(OCCN(C)C)cc1)c1ccc(Cl)cc1`, the growth with SK-MEL-2 melanoma was 80.9%; in the experiment on EKVX NSCLC, 73.7%; in the experiment with SN12C renal, 81.3%; with UO-31 renal, 64.3%; in the experiment on TK-10 renal, 77.8%; with ACHN renal, 83.9%. Besides, the growth with CAKI-1 renal was 60.4%; in the experiment with A498 renal it was 59%; with CCRF-CEM leukemia, 62.5%; in the experiment with MOLT-4 leukemia, 58.2%.
On to `Cc1cccc(CNc2c3ccccc3nc3ccccc23)c1`, for which the growth with SK-MEL-2 melanoma was 38%; in the experiment with EKVX NSCLC, 44.5%; in the experiment on SN12C renal, 26.1%; in the experiment on UO-31 renal, 14.7%; with TK-10 renal, 38.4%; in the experiment on ACHN renal, 15.8%. The growth with CAKI-1 renal was 17.7%; with A498 renal, -2.22% (active); with CCRF-CEM leukemia, 14.8%; with MOLT-4 leukemia, 2.32% (active).
Take `CC(=O)Oc1ccc(N2C(=O)C(Cl)=C(Nc3cccc(C(F)(F)F)c3)C2=O)cc1`: the growth in the experiment on SK-MEL-2 melanoma was 88%; in the experiment on EKVX NSCLC it was 103%; in the experiment with SN12C renal it was 93%; with UO-31 renal, 84.2%; in the experiment with TK-10 renal it was 94.9%; in the experiment with ACHN renal, 95%. Also, the growth with CAKI-1 renal is 92%; in the experiment with A498 renal it was 92%; with CCRF-CEM leukemia, 77.4%; in the experiment on MOLT-4 leukemia it was 85.9%.
For `COc1cc(-c2nc3sccn3c2-c2ccnc(NCCNS(=O)(=O)c3ccccc3)n2)ccc1F`, the growth was 54.2% in the experiment with SK-MEL-2 melanoma; 61.5% in the experiment with EKVX NSCLC; 46.4% in the experiment on SN12C renal; 16.1% in the experiment with UO-31 renal; 57% with TK-10 renal; 41.1% with ACHN renal. Further, the growth in the experiment on CAKI-1 renal was 26.9%; in the experiment on A498 renal, 48.9%; in the experiment on CCRF-CEM leukemia it was 30.9%; in the experiment on MOLT-4 leukemia it was 24.7%.
Turning to `O=CN1N=C(c2cccc(Nc3ccnc4cc(Cl)ccc34)c2)CC1c1ccccc1` (stereo not given), the growth in the experiment on SK-MEL-2 melanoma was 1.53% (active); in the experiment with EKVX NSCLC, 34.3%; with SN12C renal it was 30.9%; in the experiment on UO-31 renal it was 10.6%; in the experiment on TK-10 renal it was 32.2%; in the experiment with ACHN renal, 30.3%. The growth is 11.8% in the experiment with CAKI-1 renal, 5.63% (active) in the experiment with A498 renal, 8.4% (active) in the experiment on CCRF-CEM leukemia and 10% in the experiment on MOLT-4 leukemia.
Consider `CSc1nc2ncc([N+](=O)[O-])c(=O)n2[nH]1`, for which the growth was 107% in the experiment with SK-MEL-2 melanoma; 100% with EKVX NSCLC; 108% in the experiment on SN12C renal; 87.5% in the experiment with UO-31 renal; 97.8% with TK-10 renal; 103% in the experiment with ACHN renal. Besides, the growth was 92.8% in the experiment on CAKI-1 renal, 88.3% with A498 renal, 99.6% with CCRF-CEM leukemia and 129% in the experiment on MOLT-4 leukemia.
Take `Nc1nc(N)c(-c2ccc(Cl)c(Cl)c2)c(CBr)n1`: the growth with SK-MEL-2 melanoma is 87.6%; in the experiment on EKVX NSCLC it was 85.3%; with SN12C renal, 79.2%; with UO-31 renal it was 88.7%; in the experiment with TK-10 renal it was 83.6%; in the experiment on ACHN renal, 68.4%. Moreover, the growth is 82.3% with CAKI-1 renal, 89.9% with A498 renal, 55.8% with CCRF-CEM leukemia and 61.3% in the experiment on MOLT-4 leukemia.
For the compound `N#Cc1c(-c2ccccc2)cc(-c2ccc(Nc3nc(Nc4ccc(Cl)cc4)nc(Nc4ccc(Cl)cc4)n3)cc2)nc1N`, the growth in the experiment with SK-MEL-2 melanoma was 34%; with EKVX NSCLC, 9.99% (active); with SN12C renal, 50.2%; in the experiment with UO-31 renal, -82.4% (active); in the experiment on TK-10 renal, -60.1% (active); with ACHN renal it was -32.5% (active). Further, the growth in the experiment with CAKI-1 renal was 20.1%; with A498 renal, 81.8%; in the experiment on CCRF-CEM leukemia, 4.06% (active); in the experiment on MOLT-4 leukemia, 4.72% (active).
